This is part of a sample that, as a whole, favours compounds with a hit. Of some 79,000 tested, about 15% had one in any assay. A number with no mark means an inactive call. Rule as the data show it: active = growth inhibition above about 70%; inactive = the rest.
Assay: NCI Yeast Anticancer Drug Screen. Data for the mec2-1 strain (AID 157)
Settings: S. cerevisiae mec2-1 strain, at 50.0 µM, active compounds read high
How it was run: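 Each compound was tested on mec2-1 yeast, a strain altered in DNA damage repair or cell cycle control. Growth inhibition is reported relative to vehicle.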

Row | SMILES | growth inhibition
1 | CCOC(=O)CCC(NC(=O)c1ccc(Nc2nc3ccccc3nc2-c2cccs2)cc1)C(=O)OCC (stereo not given) | 4.3%
2 | O=C(O)CC(NC(=O)c1cnc2ccccc2n1)C(=O)O (stereo not given) | -9.85%
3 | C[C@]12CCC(=O)C=C1CC[C@@H]1C2CC[C@]2(C)Nc3[nH]ncc3CC12 (stereo not given in full) | 9.6%
4 | CC1OC(OC2C(Oc3cc(O)c4c(=O)cc(-c5ccc(O)cc5)oc4c3)OC(CO)C(O)C2O)C(O)C(O)C1O (stereo not given) | 5.75%
5 | CC1(C)Cc2ccccc2C(C)(Cl)C(=O)N1 (stereo not given) | 0.3%
6 | CC(C)CCCC(C)C1CCC2C3CCC4CC(=O)/C(=C\O)CC4(C)C3CCC12C (stereo not given) | 51.5%
7 | O=C(c1ccc(Cl)cc1)C1C(c2ccccc2)C1[N+](=O)[O-] (stereo not given) | -11.2%
8 | CCOP(C)(=O)/C(Cc1ccc(OC)c(OC)c1)=N\O (stereo not given) | -22.8%
9 | NNC(=O)c1c(-c2cccnc2)cnc2ccccc12 | -20.6%
10 | O=C(Nc1nc(=S)[nH][nH]1)C(=O)C1C(=O)Nc2ccccc2S1=O (stereo not given) | -10.8%
11 | CCCCCCC#CC(=O)OCCCC | -14.9%
12 | Cc1ccc(C(=O)OCc2ccccc2CN2CCCCC2)cc1 | -8.35%
13 | Cc1cc(S(=O)(=O)NC(=NCC(=O)NN)NN)c(S)cc1Cl | 2.65%
14 | Cc1nc2[nH]cc(-c3ccccc3)c2c(=N)n1-c1ccc(F)cc1 | 0.8%
15 | COc1cc(=O)cc2n(-c3cc(OC)c(O)c(OC)c3)c3ccccc3nc1-2 | 0.1%
16 | [Cl][Sm]([Cl])[Cl] | -9.7%
17 | CCOC(=O)CNC(=O)CCC(=O)OC | -4.8%
18 | O=C(O)c1ccc2c(c1)Cc1ccccc1-2 | 47.9%
19 | Nc1ncc2c(ncn2CC(O)CO)n1 (stereo not given) | -2.5%
20 | N#Cc1c(Br)n(C2OC(CO)C(O)C2O)c2ncncc12 (stereo not given) | 7.5%

Row | SMILES | growth inhibition
21 | Oc1cccc(C(c2ccccc2)c2ccccc2)c1 | 0.3%
22 | CC(C)=CC1C(C(=O)O)C1(C)C (stereo not given) | -13.2%
23 | Oc1ccc2c(c1)c1ccccc1c1ncccc21 | 3.4%
24 | CC(C)(SC(=N)N)B(O)O | -12.3%
25 | O=C(Nc1cccc(Cl)c1)c1cc2cc(N=Nc3ccc(Br)cc3)ccc2oc1=O | 33.6%
26 | CCCC(CCC)(CCC)CCN(C)C | -5.95%
27 | Cn1nc2ccccc2cc1=O | 2.65%
28 | COc1nc(NC2OC(CO)C(O)C(O)C2O)c(C(C)=O)c(=O)n1C (stereo not given) | 2.25%
29 | CC(=O)CC(=O)N1CCC(C)CC1 | -24.9%
30 | COc1cc2cnc3c4ccccc4ccc3c2cc1OC | -18.1%
31 | NCCSCCC(=O)O | -12.1%
32 | COc1ccc(C2CC(c3c(C)nn(-c4ccccc4)c3-c3ccc(C)cc3O)=NN2c2ccccc2)cc1 (stereo not given) | -12.3%
33 | CCc1cn(C2CC(CO)C(CO)S2)c(=O)[nH]c1=O (stereo not given) | -33%
34 | CSc1ccc(NC(=O)Nc2ccc(Nc3ccccc3)cc2)cc1 | 29.8%
35 | COc1cc(NC(C)CCCN)c2nccc(C)c2c1 (stereo not given) | 12.2%
36 | C/C=C/C(=O)OCCCCCCCCCCCCCCCCCC | -23.8%
37 | O=C1OCC(c2ccccc2)(c2ccccc2)C(=O)N1O | -2.1%
38 | Oc1cccnc1CN1CCOCC1 | -14.3%
39 | Cc1ccc(N)cc1S(=O)(=O)O | -10.6%
40 | O=[N+]([O-])c1ccc2c(c1)Cc1cc([N+](=O)[O-])ccc1-2 | -64.5%

Reference: PubChem BioAssay (NCI)
